Measured values taken from PubChem BioAssay AID1159580 (chemical genetic matrix, 2015).
The whole screen tested about 5,500 compounds, of which about 2,000 (36%) were called active. About 18% were inconclusive and are not listed. Cut-off read from the data, not from the text of the source: active = normalized growth mostly below about 0.91 (no sharp cut-off); inconclusive = no clear call, values can overlap the other calls; inactive = mostly above about 0.92. Some of the results follow.

Experiment: chemical genetic growth profiling, strain panel (AID 1159580);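 note: tested at 20 µM; growth read once vehicle control cultures reached saturation at 30 °C; 1 = growth at the plate median or of vehicle wells; lower values mean less growth of the strain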
Conditions: growth OD

Measured: normalized growth

Oc1c(Br)cc(Br)c2cccnc12
active: S. cerevisiae deletion strains, locus YJR075W, strain HOC1, stronger effect = lower value 0.0682 | S. cerevisiae deletion strains, locus YKL009W, strain mrt4, stronger effect = lower value 0.0898 | S. cerevisiae deletion strains, locus YKL068W, stronger effect = lower value 0.0659 | S. cerevisiae deletion strains, locus YKL085W, strain MDH1 (second series), stronger effect = lower value 0.0622 | S. cerevisiae deletion strains, locus YKL085W, strain MDH1, stronger effect = lower value 0.0622 | S. cerevisiae deletion strains, locus YKL160W, strain elf1, stronger effect = lower value 0.0686 | S. cerevisiae deletion strains, locus YKL190W, strain CNB1, stronger effect = lower value 0.049 | S. cerevisiae deletion strains, locus YKR001C, strain vps1, stronger effect = lower value 0.0714 | S. cerevisiae deletion strains, locus YKR026C, strain gcn3, stronger effect = lower value 0.0599 | S. cerevisiae deletion strains, locus YKR091W, strain srl3, stronger effect = lower value 0.0574 | S. cerevisiae deletion strains, locus YLL001W, strain dnm1, stronger effect = lower value 0.0635 | S. cerevisiae deletion strains, locus YLL026W, stronger effect = lower value 0.065 | S. cerevisiae deletion strains, locus YLL041C, strain sdh2, stronger effect = lower value 0.0602 | S. cerevisiae deletion strains, locus YLR027C, strain aat2, stronger effect = lower value 0.0544 | S. cerevisiae deletion strains, locus YLR039C, strain RIC1, stronger effect = lower value 0.0808 | S. cerevisiae deletion strains, locus YLR058C, strain SHM2, stronger effect = lower value 0.0497 | S. cerevisiae deletion strains, locus YLR102C, strain apc9, stronger effect = lower value 0.0675 | S. cerevisiae deletion strains, locus YLR113W, strain HOG1, stronger effect = lower value 0.164 | S. cerevisiae deletion strains, locus YLR221C, strain rsa3, stronger effect = lower value 0.061 | S. cerevisiae deletion strains, locus YLR258W, strain gsy2, stronger effect = lower value 0.0604 | S. cerevisiae deletion strains, locus YLR262C, strain YPT6 (second series), stronger effect = lower value 0.0797 | S. cerevisiae deletion strains, locus YLR262C, strain YPT6, stronger effect = lower value 0.106 | S. cerevisiae deletion strains, locus YLR268W, strain sec22, stronger effect = lower value 0.0737 | S. cerevisiae deletion strains, locus YLR320W, strain mms22, stronger effect = lower value 0.0804 | S. cerevisiae deletion strains, locus YLR330W, strain CHS5, stronger effect = lower value 0.0542 | S. cerevisiae deletion strains, locus YLR342W, strain FKS1 (second series), stronger effect = lower value 0.0742 | S. cerevisiae deletion strains, locus YLR342W, strain FKS1, stronger effect = lower value 0.0656 | S. cerevisiae deletion strains, locus YLR357W, strain rsc2, stronger effect = lower value 0.121 | S. cerevisiae deletion strains, locus YLR370C, strain arc18, stronger effect = lower value 0.0663 | S. cerevisiae deletion strains, locus YLR371W, strain rom2, stronger effect = lower value 0.0714 | S. cerevisiae deletion strains, locus YLR384C, strain iki3, stronger effect = lower value 0.0612 | S. cerevisiae deletion strains, locus YLR418C, strain cdc73, stronger effect = lower value 0.11 | S. cerevisiae deletion strains, locus YML016C, strain PPZ1, stronger effect = lower value 0.0489 | S. cerevisiae deletion strains, locus YML032C, strain rad52, stronger effect = lower value 0.0748 | S. cerevisiae deletion strains, locus YML120C, strain ndi1, stronger effect = lower value 0.0584 | S. cerevisiae deletion strains, locus YML124C, strain tub3, stronger effect = lower value 0.067 | S. cerevisiae deletion strains, locus YMR058W, strain fet3, stronger effect = lower value 0.0605 | S. cerevisiae deletion strains, locus YMR078C, strain ctf18, stronger effect = lower value 0.0799 | S. cerevisiae deletion strains, locus YMR125W, strain sto1, stronger effect = lower value 0.0777 | S. cerevisiae deletion strains, locus YMR129W, stronger effect = lower value 0.0576 | S. cerevisiae deletion strains, locus YMR205C, strain PFK2, stronger effect = lower value 0.0851 | S. cerevisiae deletion strains, locus YMR223W, strain ubp8, stronger effect = lower value 0.0723 | S. cerevisiae deletion strains, locus YMR231W, strain pep5, stronger effect = lower value 0.0707 | S. cerevisiae deletion strains, locus YMR263W, strain SAP30, stronger effect = lower value 0.0608 | S. cerevisiae deletion strains, locus YMR307W, strain GAS1, stronger effect = lower value 0.111 | S. cerevisiae deletion strains, locus YNL067W, strain RPL9B, stronger effect = lower value 0.0529 | S. cerevisiae deletion strains, locus YNL071W, strain lat1, stronger effect = lower value 0.061 | S. cerevisiae deletion strains, locus YNL128W, strain TEP1, stronger effect = lower value 0.0661 | S. cerevisiae deletion strains, locus YNL153C, strain GIM3, stronger effect = lower value 0.0523 | S. cerevisiae deletion strains, locus YNL183C, strain NPR1, stronger effect = lower value -0.0047 | S. cerevisiae deletion strains, locus YNL209W, strain ssb2, stronger effect = lower value 0.0598 | S. cerevisiae deletion strains, locus YNL233W, strain BNI4, stronger effect = lower value 0.0553 | S. cerevisiae deletion strains, locus YNL248C, strain rpa49, stronger effect = lower value 0.0858 | S. cerevisiae deletion strains, locus YNL250W, strain rad50, stronger effect = lower value 0.0799 | S. cerevisiae deletion strains, locus YNL271C, strain bni1, stronger effect = lower value 0.075 | S. cerevisiae deletion strains, locus YNL298W, strain CLA4, stronger effect = lower value 0.0729 | S. cerevisiae deletion strains, locus YNL307C, strain MCK1, stronger effect = lower value 0.078 | S. cerevisiae deletion strains, locus YNL322C, strain KRE1 (second series), stronger effect = lower value 0.0637 | S. cerevisiae deletion strains, locus YNL322C, strain KRE1, stronger effect = lower value 0.0493 | S. cerevisiae deletion strains, locus YNR049C, strain mso1, stronger effect = lower value 0.0578 | S. cerevisiae deletion strains, locus YNR052C, strain pop2, stronger effect = lower value 0.0694 | S. cerevisiae deletion strains, locus YOL006C, strain TOP1, stronger effect = lower value 0.108 | S. cerevisiae deletion strains, locus YOL012C, strain htz1 0.189 | S. cerevisiae deletion strains, locus YOL147C, strain pex11, stronger effect = lower value 0.0679 | S. cerevisiae deletion strains, locus YOR001W, strain rrp6, stronger effect = lower value 0.0757 | S. cerevisiae deletion strains, locus YOR061W, strain CKA2, stronger effect = lower value 0.048 | S. cerevisiae deletion strains, locus YOR069W, strain VPS5, stronger effect = lower value 0.0497 | S. cerevisiae deletion strains, locus YOR070C, strain gyp1, stronger effect = lower value 0.59 | S. cerevisiae deletion strains, locus YOR080W, strain dia2, stronger effect = lower value 0.0706 | S. cerevisiae deletion strains, locus YOR083W, strain WHI5, stronger effect = lower value 0.0621 | S. cerevisiae deletion strains, locus YOR106W, strain vam3, stronger effect = lower value 0.0686 | S. cerevisiae deletion strains, locus YOR136W, strain idh2, stronger effect = lower value 0.0816 | S. cerevisiae deletion strains, locus YOR144C, strain elg1, stronger effect = lower value 0.0654 | S. cerevisiae deletion strains, locus YOR184W, strain ser1, stronger effect = lower value 0.0794 | S. cerevisiae deletion strains, locus YOR231W, strain MKK1, stronger effect = lower value 0.109 | S. cerevisiae deletion strains, locus YOR265W, strain rbl2, stronger effect = lower value 0.0573 | S. cerevisiae deletion strains, locus YOR270C, strain vph1, stronger effect = lower value 0.102 | S. cerevisiae deletion strains, locus YOR290C, strain snf2, stronger effect = lower value 0.0632 | S. cerevisiae deletion strains, locus YOR316C, strain cot1, stronger effect = lower value 0.0675 | S. cerevisiae deletion strains, locus YPL051W, strain arl3, stronger effect = lower value 0.0637 | S. cerevisiae deletion strains, locus YPL055C, strain LGE1, stronger effect = lower value 0.0663 | S. cerevisiae deletion strains, locus YPL078C, strain atp4, stronger effect = lower value 0.0651 | S. cerevisiae deletion strains, locus YPL106C, strain sse1, stronger effect = lower value 0.115 | S. cerevisiae deletion strains, locus YPL240C, strain hsp82, stronger effect = lower value 0.0569 | S. cerevisiae deletion strains, locus YPL241C, strain CIN2, stronger effect = lower value 0.0508 | S. cerevisiae deletion strains, locus YPL256C, strain CLN2, stronger effect = lower value 0.126 | S. cerevisiae deletion strains, locus YPR119W, strain clb2, stronger effect = lower value 0.0704 | S. cerevisiae deletion strains, locus YPR141C, strain kar3, stronger effect = lower value 0.0795 | S. cerevisiae deletion strains, locus YPR163C, strain tif3, stronger effect = lower value 0.0768 | S. cerevisiae deletion strains, locus YPR167C, strain met16, stronger effect = lower value 0.0675 | S. cerevisiae deletion strains, strain wtn01, stronger effect = lower value 0.076 | S. cerevisiae strains, strain wild type, stronger effect = lower value 0.0486
